# Compound activity from PubChem.
# Most compounds without a hit are left out; they make up all but 11% or so of the library.
# HPGD inh: HPGD (human) dehydrogenase inhibition | P15428 | purified HPGD, NADH fluorescence kinetic, PGE2 substrate | Potency, µM, for inactives: top-dose activity change, negative = inhibition, most hits filed as inhibitors | actives 4.3% (n = 150,000); note: potency is the fitted concentration of half-maximal effect
# Target sequence (P15428 whole entry, looked up): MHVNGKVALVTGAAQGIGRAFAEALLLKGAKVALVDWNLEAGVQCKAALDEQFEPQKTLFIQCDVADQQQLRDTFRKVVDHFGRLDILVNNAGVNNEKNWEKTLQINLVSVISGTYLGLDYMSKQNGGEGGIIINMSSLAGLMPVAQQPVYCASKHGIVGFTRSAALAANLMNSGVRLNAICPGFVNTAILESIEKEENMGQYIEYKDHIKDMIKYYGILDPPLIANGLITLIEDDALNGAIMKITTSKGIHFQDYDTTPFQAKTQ
#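 20 nM HPGD preincubated 15 min at room temperature with compound in 50 mM Tris-HCl pH 8, 0.01% Tween 20. Started with 1 mM NAD+ and 30 uM prostaglandin E2; NADH fluorescence (360/450 nm) read 5 times over 30-s intervals, last minus first.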
# PNC inhibitor: blocks assembly of the perinucleolar compartment; PC3M PTB-GFP, PNC prevalence imaging, 16 h; stronger effect = lower value; activity change (PNC), negative = inhibition, % at 10 µM; actives 3.1% (n = 140,000); AID 2417;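 active = readout at or below -70, meaning at least 70% loss of cells showing the perinucleolar compartment, a nuclear body marking cancer cells; inconclusive = readout between -30 and a set limit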;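 note: plate controls were DMSO wells for no effect and camptothecin positive control wells for full effect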
#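 Compounds are pinned in duplicate onto adhered PC3M cells stably expressing GFP-tagged PTB and incubated 16 h at 37 C. Cells are then fixed, nuclei stained with Hoechst, and PNC-positive cells counted.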
# JMJD2E inh: JMJD2E (human) inhibition. B2RXH2. JMJD2E catalytic domain, FDH-coupled NADH fluorescence (FDH is formaldehyde dehydrogenase). Potency, µM (top dose mostly 57.1 µM), inactives show top-dose activity change, negative = inhibition, most hits filed as inhibitors. actives 1.6% (n = 230,000);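 note: potency is the fitted concentration of half-maximal effect; 0% = wells with enzyme and -100% = buffer wells without enzyme; nearly all actives have a fitted effect of over 50% in size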
# Target sequence (B2RXH2 1-337 limits assumed): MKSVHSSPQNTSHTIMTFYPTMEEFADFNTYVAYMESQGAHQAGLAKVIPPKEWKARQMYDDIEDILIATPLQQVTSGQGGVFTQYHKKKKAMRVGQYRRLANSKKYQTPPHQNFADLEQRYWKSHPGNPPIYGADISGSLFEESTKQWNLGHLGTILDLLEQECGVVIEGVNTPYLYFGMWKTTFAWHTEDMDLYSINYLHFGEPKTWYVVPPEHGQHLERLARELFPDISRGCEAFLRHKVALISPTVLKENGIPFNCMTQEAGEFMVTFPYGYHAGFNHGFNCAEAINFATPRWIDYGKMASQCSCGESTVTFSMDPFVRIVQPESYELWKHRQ
# ALDH1A1 block: inhibitors of human aldehyde dehydrogenase 1A1; Potency, µM (titrated, usually from 75.3 µM), inactives show at the highest dose activity, negative = inhibition, usual class: inhibitors; Purified ALDH1A1, NADH fluorescence, propionaldehyde substrate; actives 7.3% (n = 220,000); AID 1030; P00352;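 note: potency is the fitted concentration of half-maximal effect; plate controls were no enzyme wells and a reference inhibitor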
# The depositor's hits bear a star; ? = inconclusive; . = no result shown; [ ] = dose if it differs, or a comment. Unless noted, calls come from the whole dose curve; as a rule, active = well fitted inhibition curve with a large enough effect (not every such curve was filed as active); inconclusive = small, poorly fitted or top-dose-only effect, or another doubt; inactive = no such curve, though single readings can be large or run the other way. Unless noted, % is set by controls: 0 for no effect and ±100 for the full control effect.
SMILES,HPGD inh,PNC inhibitor,JMJD2E inh,ALDH1A1 block
CC1CCCCN1C(=O)CSc1ccc(-c2ccc(F)cc2)nn1 (configuration not stated),22µM*,?,6%,?
O=C(Nc1ccc(F)cc1Cl)c1ccc2c(=O)n3c(nc2c1)CCCCC3,4%,?,10%,-10%
O=C(CSc1nnc2scc(-c3ccccc3)n12)Nc1ccc2c(c1)OCCO2,-8%,?,9%,16µM*
COc1cccc(-c2nc(NC3CCNCC3)c3ccccc3n2)c1,.,.,.,32µM*
COc1cc(C(=O)OCC(=O)NC(=O)C2CCCCC2)ccc1OC(F)F,.,.,5%,4%
CSc1cccc(-n2c(C)cc(C(N)=O)c2C)c1,4.5µM*,-14,-6%,6%
Cc1ccc(SCCC(=O)NCC2CCCO2)cc1 (configuration not stated),16µM*,-115*,3%,-13%
O=C(CCN1C(=O)c2cccc([N+](=O)[O-])c2C1=O)Nc1nccs1,.,.,-8%,?
COCCCn1c(SCC(=O)Nc2ccc(C)cc2)nc2ccccc2c1=O,.,.,3%,1%
Cc1nc(SCc2ccccc2)c([N+](=O)[O-])[nH]1,-11%,-107*,2%,?
O=S(=O)(/N=S1/CC=CCN1S(=O)(=O)c1ccccc1)c1ccccc1 (configuration not stated),7.9µM*,?,28µM*,2µM*
C1CCC(C23CC4CC(CC(C4)C2)C3)NC1 (configuration not stated),3%,27,2%,10%
Cn1c(=O)[nH]c(=O)c2c1nc(N1CCCCC1)n2CCCSc1nnnn1-c1ccccc1,-13%,?,-6%,7.9µM*
CCCCn1ccnc1C(=O)c1cc(S(=O)(=O)N2CCOCC2)ccc1C,-9%,?,-9%,5%
Cc1ccc(SCCNC(=O)c2cccc([N+](=O)[O-])c2C)cc1,25µM*,17,6%,?
CCN1CC2=C(OC(N)=C(C#N)C2c2ccccc2)/C(=C\c2ccccc2)C1 (configuration not stated),-30%,?,?,?
CC(=O)NC(Cc1ccccc1C)C(=O)NC1CCN(C(=O)c2cccc(C)c2)CC1 (configuration not stated),.,.,-25%,20µM*
CC(C)OC(=O)Cn1nnc2c(cnn2-c2ccccc2)c1=O,-14%,-100*,-5%,-4%
O=S(=O)(Nc1ncccn1)c1ccc(-n2cnnn2)cc1,.,.,-27%,4%
N#Cc1c(-c2ccccc2)nc(SCC(=O)Nc2ccccc2F)[nH]c1=O,16µM*,48,0%,?
CCCCN1C(=O)Nc2ccccc2S1=O (configuration not stated),16µM*,-87*,2%,-7%
CC(C)NC(=O)c1nn(C)c2ccccc12,-10%,?,?,-1%
S=c1nc(-c2cc(Cl)ccc2Cl)[nH][nH]1,.,.,-18%,6.3µM*
N#CC1=C(N)C(C#N)(C#N)[C@H](c2cccnc2)[C@H]2CN(C(=O)OCc3ccccc3)CC=C12,-16%,?,?,?
CCC(=O)N(CCC(Cc1ccccc1)c1ccco1)Cc1ccco1 (configuration not stated),.,.,-4%,14µM*
SMILES,HPGD inh,PNC inhibitor,JMJD2E inh,ALDH1A1 block
COc1cc(/C=C2/C(=O)ON=C2c2ccccc2)ccc1O,11µM*,29,-2%,?
Cc1cc(F)c(F)c(C(=O)N2CCC(C)CC2)c1Cl,.,.,-8%,4%
Cn1ccc(C(=O)Oc2ccc(C(=O)Nc3ccc(F)cc3F)cc2)n1,.,.,8%,8%
Cc1cc(C)n2nc(SCC3COc4ccccc4O3)nc2n1 (configuration not stated),7.1µM*,5,5%,-4%
Cc1ccccc1N(C)S(=O)(=O)c1ccc2[nH]cc(C(=O)NCC3CCCO3)c(=O)c2c1 (configuration not stated),?,-84*,?,?
COCCCNC(=O)/C(C#N)=C/c1ccc(F)cc1,.,.,6%,?
O=C(CCN1Cc2ccccc2C1)c1ccc2c(c1)OCCO2,-12%,0,-16%,1.3µM*
CCc1ccc(CN(C)Cc2nc(-c3cccc(Cl)c3)no2)nc1,.,.,5%,5%
CC1(C)OC(=O)C(=CNC(Cc2c[nH]c3ccccc23)C(=O)O)C(=O)O1 (configuration not stated),-5%,6,4%,25µM*
Cc1cnc(CNc2ncnc3ccc(-c4ccccc4C#N)cc23)cn1,-17%,.,?,-9%
NS(=O)(=O)c1cccc(NC(=S)NC(=O)C23CC4CC(CC(C4)C2)C3)c1,-24%,-19,-2%,28µM*
C#CCNC(=O)C1=C[C@@H](c2cn(C(C)=O)c3ccccc23)C[C@@H](OCc2ccc(CO)cc2)O1,.,.,1%,-6%
CCOC(=O)/C=C/C(=O)Nc1ccc(S(=O)(=O)N2CCCCCC2)cc1,.,.,-1%,3.5µM*
O=C(c1ccco1)N1CCN(C(=O)c2ccc(Cn3cc(Br)cn3)o2)CC1,-12%,?,-2%,?
O=C(N/N=C\C=C\c1ccco1)C1COc2ccccc2O1 (configuration not stated),.,.,-7%,.
COc1cccc(/C=C2\SC(=O)N(CCC(=O)NNC(=O)c3cccc(Cl)c3)C2=O)c1,-12%,-86*,-27%,6%
O=C(c1ccc(=O)n(Cc2ccccc2)n1)N1CCN(C/C=C/c2ccccc2)CC1,-3%,-107*,0%,?
COCCN(C(=O)c1ccco1)c1nnc(-c2ccc(F)cc2)s1,.,.,-14%,?
O=C(O)Cn1c(SCc2cccc3ccccc23)nc2ccccc21,25µM*,94,4%,2%
CCN(CC)C(C)C#CCC(c1ccccc1)c1ccccc1 (configuration not stated),.,.,-5%,.
CN(C)c1oc(-c2ccccc2Cl)nc1P(=O)(c1ccccc1)c1ccccc1,-23%,2,?,?
Cc1ccc(NC(=O)c2ccccc2NC(=O)Cc2ccccc2)cc1,-1%,?,6%,-7%
O=C(Nc1cc(Cl)ccc1N1CCCCC1)c1cccs1,-13%,-88*,?,-6%
CCCCOc1ccc(CN2CCC(O)CC2)cc1,-20%,-100*,6%,32µM*
Fc1ccc(C2CCCN2Cc2nc(-c3cnccn3)no2)cc1 (configuration not stated),.,.,-4%,28µM*
SMILES,HPGD inh,PNC inhibitor,JMJD2E inh,ALDH1A1 block
Cc1ccc(S(=O)(=O)NCC(c2cccnc2)N(C)C)cc1 (configuration not stated),-9%,39,2%,32µM*
S=C1NC(c2ccccc2)=CC(c2ccccc2)N1 (configuration not stated),.,.,-2%,0.89µM*
CCCCc1nc2c(c3c1C[C@H](C)OC3)CN(C(=O)N[C@H](C(=O)OC)C(C)C)CC2,-1%,.,5%[11.4 µM],-2%[13.5 µM]
CCCN(CCC)CC(O)CN1C(=O)NC(C)(C)C1=O (configuration not stated),.,.,-3%,5%
O=S(=O)(c1ccccc1)N1CCC2(CCCN(Cc3ccccc3)C2)CC1,-5%,.,.,-15%
Cc1ccc(C(=O)Cn2c3c(sc2=N)CCCC3)cc1,-19%,.,-2%,?
